Records with an inconclusive call do not appear. Calls of active or inactive are those of the source. Unless noted, calls come from the whole dose curve; as a rule, active = well fitted curve in the direction sought with a large enough effect in the repeat runs; inconclusive = weak or mixed curves; inactive = no such curve, though single readings can be large; an effect the other way counts as inactive or inconclusive.
What was measured:
[1] = qHTS assay to identify small molecule antagonists of the sonic hedgehog signaling (Shh) pathway (AID 1259369; calls by dose curve; note: nearly all actives have a fitted effect of over 45% in size; note: potency is the fitted concentration of half-maximal effect)
Procedure, shortened: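 Cells are plated and held 4hr at 37 C, compounds (DMSO) are pinned in, conditioned medium is added to stimulate the pathway, and after 24hr luciferase reagent is added for 30min before luminescence is read.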

[2] = target: Estrogen receptor beta (Homo sapiens) (UniProt Q92731); assay: qHTS assay to identify small molecule agonists of the estrogen receptor beta (ER-beta) signaling pathway (AID 1259377; active = well fitted activation curve with a large enough effect in the signal ratio in the repeat runs, not every such curve was filed as active; the % refers to the signal ratio)
Estrogen receptor beta (Homo sapiens), sequence (Q92731 whole entry, looked up): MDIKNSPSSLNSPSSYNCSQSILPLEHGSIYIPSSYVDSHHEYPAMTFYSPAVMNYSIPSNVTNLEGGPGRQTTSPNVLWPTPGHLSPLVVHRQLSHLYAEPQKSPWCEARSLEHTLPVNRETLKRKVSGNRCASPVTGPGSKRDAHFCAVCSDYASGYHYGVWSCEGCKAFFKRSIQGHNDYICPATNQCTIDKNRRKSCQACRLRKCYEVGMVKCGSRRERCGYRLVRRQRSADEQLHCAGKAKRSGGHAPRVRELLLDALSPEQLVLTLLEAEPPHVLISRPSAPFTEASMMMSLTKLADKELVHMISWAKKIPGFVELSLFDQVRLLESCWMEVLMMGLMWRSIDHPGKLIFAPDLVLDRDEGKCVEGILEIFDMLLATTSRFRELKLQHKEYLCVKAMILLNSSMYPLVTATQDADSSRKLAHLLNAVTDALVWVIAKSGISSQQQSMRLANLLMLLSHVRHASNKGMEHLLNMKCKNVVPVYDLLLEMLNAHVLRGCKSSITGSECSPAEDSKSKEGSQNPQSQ
Procedure, shortened: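 Reporter cells (HEK293T, ER-beta-UAS-bla) receive compounds or DMSO after a 6 hr pre-incubation. They then incubate 16 hr at 37C/5% CO2, and fluorescence from LiveBLAzer B/G substrate is measured after 2 hours at room temperature.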

[3] = target: Estrogen receptor beta (Homo sapiens) (UniProt Q92731); assay: qHTS assay to identify small molecule antagonists of the estrogen receptor beta (ER-beta) signaling pathway (AID 1259378; active = well fitted inhibition curve with a large enough effect in the signal ratio in the repeat runs, not every such curve was filed as active; the % refers to the signal ratio)
Procedure, shortened: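 ER-beta-UAS-bla HEK293T cells in 2% charcoal-stripped FBS medium treated with compound plus 1nM final 17-beta-estradiol for 16 hr at 37C. Beta-lactamase reporter read by FRET substrate fluorescence after 2 hours at room temperature.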

[4] = qHTS assay to identify small molecule agonists of the androgen receptor (AR) signaling pathway in the presence of an antagonist - cell viability counter screen (AID 1259379);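 note: MDA-kb2 human breast cancer cells carrying an MMTV luciferase reporter; series mostly up to about 92 µM; nearly all actives have a fitted effect of over 25% in size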
Procedure, shortened: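 Cytotoxicity is assessed by CellTiter-Fluor in MDA-kb2 cells carrying an MMTV-driven luciferase reporter. Cells receive 3.0uM nilutamide plus compounds at 15 concentrations and incubate 16 hr at 37C without CO2 before fluorescence reading.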

[5] = qHTS assay to identify small molecule agonists of the estrogen receptor beta (ER-beta) signaling pathway - cell viability counter screen (AID 1259380); note: nearly all actives have a fitted effect of over 30% in size; note: potency is the fitted concentration of half-maximal effect
Procedure, shortened: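 Cytotoxicity is measured in parallel with the reporter screen: after 16 hr compound exposure at 37C and a 2 hr LiveBLAzer step, CellTiter-Glo is added to the same ER-beta-UAS-bla HEK293T wells and luminescence read after 30 min.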

[6] = qHTS assay to identify small molecule antagonists of the estrogen receptor beta (ER-beta) signaling pathway - cell viability counter screen (AID 1259382); note: series mostly up to about 92 µM; nearly all actives have a fitted effect of over 55% in size
Procedure, shortened: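 Cytotoxicity counter screen multiplexed with the beta-lactamase antagonist assay: GripTite HEK293T ER-beta-bla cells were treated 16 hr with test chemicals in the presence of 1nM 17-beta-estradiol, and viability was measured by CellTiter-Glo.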

[7] = target: Estrogen receptor (Homo sapiens) (UniProt P03372); assay: qHTS assay to identify small molecule agonists of the estrogen receptor alpha (ER-alpha) signaling pathway in the presence of an antagonist (AID 1259383; calls by dose curve; note: top concentration of the series differs between compounds; nearly all actives have a fitted effect of over 15% in size)
Estrogen receptor (Homo sapiens), sequence (P03372 whole entry, looked up): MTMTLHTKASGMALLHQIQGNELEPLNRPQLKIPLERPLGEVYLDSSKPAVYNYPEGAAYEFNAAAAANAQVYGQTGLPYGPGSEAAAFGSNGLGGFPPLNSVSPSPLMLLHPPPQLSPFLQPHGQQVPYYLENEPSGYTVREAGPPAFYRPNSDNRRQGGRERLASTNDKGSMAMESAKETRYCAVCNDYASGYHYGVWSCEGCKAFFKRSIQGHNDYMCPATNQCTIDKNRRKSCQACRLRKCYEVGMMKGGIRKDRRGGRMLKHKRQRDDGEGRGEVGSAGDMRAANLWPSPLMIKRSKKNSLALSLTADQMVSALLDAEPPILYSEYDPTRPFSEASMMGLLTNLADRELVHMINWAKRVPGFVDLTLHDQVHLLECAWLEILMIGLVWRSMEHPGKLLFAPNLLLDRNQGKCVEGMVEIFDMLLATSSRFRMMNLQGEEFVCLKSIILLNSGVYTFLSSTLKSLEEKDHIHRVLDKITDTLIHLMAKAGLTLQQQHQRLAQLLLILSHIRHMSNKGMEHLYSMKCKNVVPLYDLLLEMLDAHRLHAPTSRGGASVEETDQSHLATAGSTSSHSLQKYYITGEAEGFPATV
Procedure, shortened: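 Agonist-mode confirmation in the presence of the ER antagonist ICI-182,780 at 10.0nM final. Breast-derived VM7Luc4E2 reporter cells were exposed to compounds for 22hr, and ERE-driven luciferase was quantified by luminescence.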

[8] = qHTS assay to identify small molecule agonists or antagonists of the thyroid stimulating hormone receptor (TSHR) signaling pathway - wild type cell line counter screen (AID 1259384; calls by dose curve)
Procedure, shortened: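 Wild-type Hek293 cells, 800/well, 18 h at 37C, then compound with Ro20-1724 for 30 min RT. cAMP by HTRF (cAMP-d2/anti-cAMP cryptate), 1 h RT, fluorescence read. 15 concentrations, triplicates.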

[9] = target: Thyrotropin receptor (Homo sapiens) (UniProt P16473); assay: qHTS assay to identify small molecule antagonists of the thyroid stimulating hormone receptor (TSHR) signaling pathway (AID 1259385; calls by dose curve; note: nearly all actives have a fitted effect of over 20% in size)
Thyrotropin receptor (Homo sapiens), sequence (P16473 whole entry, looked up): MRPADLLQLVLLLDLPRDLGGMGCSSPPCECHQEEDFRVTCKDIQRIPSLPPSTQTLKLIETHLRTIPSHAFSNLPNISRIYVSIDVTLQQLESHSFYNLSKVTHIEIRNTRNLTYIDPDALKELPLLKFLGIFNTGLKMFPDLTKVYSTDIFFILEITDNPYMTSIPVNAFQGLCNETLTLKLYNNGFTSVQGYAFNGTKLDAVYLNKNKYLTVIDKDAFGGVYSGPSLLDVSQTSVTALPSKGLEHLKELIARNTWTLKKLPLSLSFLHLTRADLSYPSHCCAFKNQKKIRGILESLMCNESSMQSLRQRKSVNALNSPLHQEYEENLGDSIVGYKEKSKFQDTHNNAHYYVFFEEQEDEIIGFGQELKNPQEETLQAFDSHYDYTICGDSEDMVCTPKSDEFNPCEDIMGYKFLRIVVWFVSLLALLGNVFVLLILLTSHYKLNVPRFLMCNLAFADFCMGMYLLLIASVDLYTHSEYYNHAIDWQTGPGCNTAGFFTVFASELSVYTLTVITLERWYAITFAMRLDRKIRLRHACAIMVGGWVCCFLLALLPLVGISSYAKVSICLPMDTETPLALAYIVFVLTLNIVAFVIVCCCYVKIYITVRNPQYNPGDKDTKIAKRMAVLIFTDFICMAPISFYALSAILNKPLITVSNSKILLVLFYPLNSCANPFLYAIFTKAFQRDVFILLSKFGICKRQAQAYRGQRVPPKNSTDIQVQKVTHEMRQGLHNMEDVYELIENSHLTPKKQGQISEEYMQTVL
Procedure, shortened: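 TSHR-HEK293 cells (800/well) plated 18 h, then compounds with Ro20-1724 and TSH at 1.5 ng/mL final, 30 min at room temperature. cAMP quantified by HTRF (cAMP-d2/anti-cAMP-cryptate, 1 h); 15 concentrations in triplicate.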

[10] = qHTS assay to identify small molecule agonists of the estrogen receptor alpha (ER-alpha) signaling pathway in the presence of an antagonist - cell viability counter screen (AID 1259386);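 note: series mostly up to about 92 µM; cells exposed to compounds for 22 h at 37 °C before the viability read; nearly all actives have a fitted effect of over 30% in size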
Procedure, shortened: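 Cytotoxicity was measured in parallel with the ERE-luciferase agonist screen, in the same wells. The cells were VM7Luc4E2, which endogenously express ER-alpha, and treatment was with compounds plus 10.0nM ICI-182,780 for 22hr.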

[11] = target: Progesterone receptor (Homo sapiens) (UniProt P06401); assay: qHTS assay to identify small molecule agonists of the progesterone receptor (PR) signaling pathway (AID 1346784; calls by dose curve; note: nearly all actives have a fitted effect of over 30% in size)
Progesterone receptor (Homo sapiens), sequence (P06401 whole entry, looked up): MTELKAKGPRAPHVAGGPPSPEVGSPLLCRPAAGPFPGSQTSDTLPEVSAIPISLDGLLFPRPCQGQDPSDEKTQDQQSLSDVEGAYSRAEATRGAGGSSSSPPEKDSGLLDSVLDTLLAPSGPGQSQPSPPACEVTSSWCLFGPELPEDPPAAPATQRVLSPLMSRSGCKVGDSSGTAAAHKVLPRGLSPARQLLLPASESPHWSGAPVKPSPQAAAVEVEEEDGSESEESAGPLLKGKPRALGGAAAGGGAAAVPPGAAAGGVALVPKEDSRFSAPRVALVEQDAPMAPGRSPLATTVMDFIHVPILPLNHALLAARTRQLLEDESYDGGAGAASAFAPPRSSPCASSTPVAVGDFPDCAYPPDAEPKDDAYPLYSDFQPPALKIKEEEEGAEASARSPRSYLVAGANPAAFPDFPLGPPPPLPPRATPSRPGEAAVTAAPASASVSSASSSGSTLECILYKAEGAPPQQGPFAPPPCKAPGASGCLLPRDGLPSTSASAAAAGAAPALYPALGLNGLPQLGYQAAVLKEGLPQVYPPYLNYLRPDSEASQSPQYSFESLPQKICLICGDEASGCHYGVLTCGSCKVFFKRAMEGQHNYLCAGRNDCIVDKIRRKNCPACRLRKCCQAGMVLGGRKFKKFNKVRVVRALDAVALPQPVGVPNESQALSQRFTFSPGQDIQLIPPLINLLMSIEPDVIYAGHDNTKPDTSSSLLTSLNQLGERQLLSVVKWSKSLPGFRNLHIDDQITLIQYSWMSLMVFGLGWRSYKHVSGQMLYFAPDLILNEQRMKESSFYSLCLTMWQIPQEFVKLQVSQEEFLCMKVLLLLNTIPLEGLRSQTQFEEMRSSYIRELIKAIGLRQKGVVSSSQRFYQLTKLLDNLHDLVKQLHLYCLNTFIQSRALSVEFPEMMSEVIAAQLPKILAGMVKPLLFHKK
Procedure, shortened: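 Reporter assay, GripTite PR-UAS-bla HEK 293T cells: 16 hr exposure to DMSO-dissolved compounds at 37C, 5% CO2, in steroid-depleted (2% charcoal-stripped FBS) medium; beta-lactamase measured by FRET fluorescence.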

[12] = target: Progesterone receptor (Homo sapiens) (UniProt P06401); assay: qHTS assay to identify small molecule antagonists of the progesterone receptor (PR) signaling pathway (AID 1346795; active = well fitted inhibition curve with a large enough effect in the signal ratio in the repeat runs, not every such curve was filed as active; the % refers to the signal ratio)
Procedure, shortened: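 Stimulus R5020 at 1 nM final; cells HEK293T PR-UAS-bla; medium with 2% charcoal-stripped FBS; compound exposure 16 hr at 37C, 5% CO2; detection by FRET beta-lactamase substrate, 2 hr, room temperature.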

[13] = qHTS assay to identify small molecule antagonists of the progesterone receptor (PR) signaling pathway - cell viability counter screen (AID 1346798); note: series mostly up to about 92 µM; nearly all actives have a fitted effect of over 50% in size
Procedure, shortened: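 In the same plates used for the beta-lactamase readout, cell viability of compound- and R5020-treated PR-UAS-bla HEK293T cells (16 hr, 37C) was assessed by CellTiter-Glo luminescence.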

[14] = qHTS assay to identify small molecule agonists of the progesterone receptor (PR) signaling pathway - cell viability counter screen (AID 1346799; calls by dose curve; note: nearly all actives have a fitted effect of over 45% in size)
Procedure, shortened: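 Multiplexed viability read: CellTiter-Glo luminescence, 30 min RT, following LiveBLAzer FRET measurement on PR-UAS-bla HEK293T cells exposed to compounds 16 hr.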

[15] = qHTS assay to identify small molecule antagonists of the TGF-beta/Smad signaling pathway - cell viability counter screen (AID 1346824); note: nearly all actives have a fitted effect of over 50% in size
Procedure, shortened: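 SBE-bla HEK 293T cells, incubated overnight, then compound plus 0.25 ng/mL TGF-beta1 (stock added) for 5 hr at 37 C. Viability was read in the same wells by CellTiter-Glo luminescence after 30 min at room temperature.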

[16] = qHTS assay to identify small molecule agonists of the TGF-beta/Smad signaling pathway - cell viability counter screen (AID 1346829); note: top concentration of the series differs between compounds; nearly all actives have a fitted effect of over 45% in size
Procedure, shortened: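 SBE-bla HEK 293T cells plated overnight, compound exposure 5 hr at 37 C. Viability read in the same wells by CellTiter-Glo luminescence after 30 min at room temperature, following the beta-lactamase read.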

[17] = qHTS assay to identify small molecule agonists of the TGF-beta/Smad signaling pathway (AID 1346859; active = well fitted activation curve with a large enough effect in the signal ratio in the repeat runs, not every such curve was filed as active; the % refers to the signal ratio; note: series mostly up to about 77 µM)
Procedure, shortened: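 Screening used HEK 293T SBE-bla cells at 4,000/well. Test agents: 5 hr, 37 C. Detection: FRET substrate, 2 hr RT, then excitation 405 nm with emissions at 460 and 530 nm.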

[18] = target: Thyrotropin-releasing hormone receptor (Homo sapiens) (UniProt P34981); assay: qHTS assay to identify small molecule antagonists of the thyrotropin-releasing hormone receptor (TRHR) signaling pathway (AID 1346877; active = well fitted inhibition curve with a large enough effect in the repeat runs, not every such curve was filed as active; note: series mostly up to about 51 µM)
Thyrotropin-releasing hormone receptor (Homo sapiens), sequence (P34981 whole entry, looked up): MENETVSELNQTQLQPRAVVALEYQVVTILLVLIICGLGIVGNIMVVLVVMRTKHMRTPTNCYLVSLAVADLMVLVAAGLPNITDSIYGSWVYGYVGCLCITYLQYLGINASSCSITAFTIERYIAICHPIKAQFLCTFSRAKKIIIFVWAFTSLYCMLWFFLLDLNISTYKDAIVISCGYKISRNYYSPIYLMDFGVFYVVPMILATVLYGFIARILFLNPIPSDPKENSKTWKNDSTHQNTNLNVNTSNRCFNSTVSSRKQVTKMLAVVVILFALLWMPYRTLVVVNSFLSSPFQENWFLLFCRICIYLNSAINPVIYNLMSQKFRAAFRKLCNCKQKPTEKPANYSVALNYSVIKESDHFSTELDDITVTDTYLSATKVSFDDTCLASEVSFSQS
Procedure, shortened: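 Antagonism is measured as suppression of the calcium response to 1 nM TRH in TRHR-HEK293 cells that have been dye-loaded for 2 h at 37 °C after overnight plating. Each compound is tested at 15 concentrations in triplicate.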

[19] = target: Thyrotropin-releasing hormone receptor (Homo sapiens) (UniProt P34981); assay: qHTS assay to identify small molecule agonists of the thyrotropin-releasing hormone receptor (TRHR) signaling pathway (AID 1346891; calls by dose curve; note: series mostly up to about 58 µM)
Procedure, shortened: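 Readout was intracellular calcium fluorescence in TRHR-Hek293 cells. Cells were incubated 18 h, dye-loaded 2 h at 37 °C, and treated with compound in agonist mode.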
% is set by controls: 0 for no effect and ±100 for the full control effect.

C1CN2CCC1CC2
inactive: Potency [1] | Potency [2] | outcome [3] | Potency [4] | Potency [5] | Potency [6] | Potency [7] | outcome [8] | outcome [9] | Potency [10] | Potency [11] | Potency [12] | Potency [13] | Potency [14] | outcome [15] | Potency [16] | outcome [17] | Potency [18] | outcome [19]

C=C(C)[C@H]1CN[C@H](C(=O)O)[C@H]1CC(=O)O
inactive: Potency [1] | Potency [2] | outcome [3] | Potency [4] | Potency [5] | Potency [6] | Potency [7] | outcome [8] | outcome [9] | Potency [10] | Potency [11] | Potency [12] | Potency [13] | Potency [14] | Potency [16] | outcome [17] | Potency [18] | outcome [19]

CCc1cc(OC)c(C[C@H](C)N)cc1OC
active: Potency [5] 71.5 µM
inactive: Potency [1] | Potency [2] | outcome [3] | outcome [8] | outcome [9] | Potency [10] | Potency [11] | outcome [15] | Potency [16] | outcome [17] | Potency [18] | outcome [19]

COc1ccc(CN2CCNCC2)c(OC)c1OC
inactive: Potency [1] | Potency [2] | outcome [3] | Potency [4] | Potency [5] | Potency [6] | Potency [7] | Potency [10] | Potency [11] | Potency [12] | outcome [15] | Potency [16] | outcome [17] | Potency [18] | outcome [19]

CC(=O)OCC1=C(C(=O)O)N2C(=O)[C@@H](N)[C@H]2SC1
inactive: activity change, negative = inhibition [1] 1.15% [at 19 µM] | activation [2] -0.931% [at 19 µM] | activity, negative = inhibition [3] 21.8% [at 19 µM] | activity change, negative = cytotoxicity [4] 4.78% [at 19 µM] | activity change, negative = cytotoxicity [5] 0.632% [at 19 µM] | activity change, negative = cytotoxicity [6] -2.02% [at 19 µM] | cAMP activity change [8] 4.85% [at 18.9 µM] | activity change, negative = inhibition [9] 1.01% [at 19 µM] | activity change, negative = cytotoxicity [10] -2.84% [at 19 µM] | activation [11] 0.683% [at 19 µM] | activity change, negative = inhibition [12] 0.73% [at 18.9 µM] | activity change, negative = cytotoxicity [14] 3.69% [at 19 µM] | viability change, negative = cytotoxic [15] -0.755% [at 15.8 µM] | activity change, negative = cytotoxicity [16] -0.572% [at 15.8 µM] | activation [17] -1.32% [at 15.8 µM]

O=C1CCCCC1Cl (configuration not stated)
inactive: Potency [1] | Potency [2] | outcome [3] | Potency [4] | Potency [5] | Potency [6] | outcome [8] | outcome [9] | Potency [10] | Potency [11] | Potency [12] | Potency [13] | Potency [14] | outcome [15] | Potency [16] | outcome [17]

CCOC(=O)N(C)N=O
inactive: Potency [1] | Potency [2] | outcome [3] | Potency [4] | Potency [5] | Potency [6] | outcome [8] | Potency [10] | Potency [11] | Potency [12] | Potency [13] | Potency [14] | outcome [15] | Potency [16] | outcome [17] | Potency [18] | outcome [19]

C#CC(C)(C)O
inactive: Potency [1] | Potency [2] | outcome [3] | Potency [4] | Potency [5] | Potency [6] | Potency [10] | Potency [11] | Potency [12] | Potency [14] | outcome [15] | Potency [16] | outcome [17]

CCCC(C)(COC(N)=O)COC(N)=O
inactive: Potency [2] | outcome [3] | Potency [4] | Potency [5] | Potency [6] | outcome [8] | outcome [9] | Potency [10] | Potency [11] | Potency [12] | Potency [13] | Potency [14] | outcome [15] | Potency [16] | outcome [17]
active: Potency [1] 25.8 µM
